# Assay results: PubChem BioAssay AID686979 (National Center for Advancing Translational Sciences (NCATS), 2013)
# Several values for one entry are separate records, joined by “and”; a condition that tells them apart may be missing. Equal entries are not always repeated. Among all 420,000 compounds or so, about 50,000 (12%) were called active. Entries that show only a call come without a potency. Roughly 26% stayed inconclusive and do not appear here. The call rests on the fitted dose curve; in most records, active means well fitted inhibition curve with a large enough effect; inconclusive means small, poorly fitted or top-dose-only effect; inactive means flat fitted curve, though single readings scatter. The sample as a whole holds a higher share of actives than the screen did.
# Test: qHTS for Inhibitors of human tyrosyl-DNA phosphodiesterase 1 (TDP1): qHTS in cells in presence of CPT; further: nearly all actives have a fitted effect of over 55% in size
# Details: chicken DT40 Tdp1-/-;hTDP1 cells + 20 nM CPT, ATP luminescence, 48 h; series mostly up to 46.2 µM
# In short: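 Chicken DT40 Tdp1-/- cells complemented with human TDP1, 400 cells/well, exposed to compounds plus 20 nM camptothecin for at least 48 h at 37 C; viability read as ATP content by CellTiter-Glo luminescence.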
# Potency means the concentration at half of the fitted maximal effect.
row,SMILES,Potency
1,O=CN1CCN(C(=O)c2ccc3c(c2)OCO3)CC1,inactive
2,Cc1ccc(S(=O)(=O)c2c[nH]c3ccc(Cl)cc3c2=O)cc1,inactive
3,CCN(c1ncnc2c1cnn2-c1ccc(C)cc1)C1CCCCC1,inactive
4,OC(CN=c1sc2ccccc2n1CC(O)COc1ccccc1)COc1ccccc1 (stereo not drawn),25.9 µM (active)
5,CN(Cc1ccccc1)C(=O)c1cc2c(=O)n(C)c3ccccc3c2s1,inactive
6,CN(CC(=O)NCc1ccncc1)S(=O)(=O)c1ccc(Br)cc1,inactive
7,COc1ccccc1-n1ccnc1SCC(=O)NC(C)(C)C,inactive
8,O=C(CCn1c(SCC(=O)c2ccccc2)nc2ccccc2c1=O)NCc1ccc(F)cc1,inactive
9,COCCN1C2=C(COC(C)(C)C2)C(=S)NC1c1ccccc1 (stereo not drawn),inactive
10,COC(=O)C1(C)NC(c2ccc(F)cc2)C2C(=O)N(c3ccccc3)C(=O)C21 (stereo not drawn),inactive
11,O=C(N/N=C/c1ccoc1)c1ccc(Cl)cc1Cl,inactive
12,COCCNC(=O)CCCN1C(=O)c2ccccc2Sc2ncccc21,inactive
13,Cc1cc(C(=O)COc2ccccc2[N+](=O)[O-])c(C)n1-c1cccc(S(=O)(=O)N2CCOCC2)c1,16.4 µM (active)
14,CC(=O)c1c(C)[nH]c(C(=O)CN2C(=O)NC(C)(C)C2=O)c1C,inactive
15,COP1(=O)C[C@@H](O)[C@@H](O)[C@@H](COCc2ccccc2)O1 (stereo partly drawn),inactive
16,Cc1ccc2c(=O)cc(C(=O)NCCc3ccc(S(N)(=O)=O)cc3)oc2c1C,inactive
17,C=CCOc1ccc(/C=C/C(=O)OC(C)C(=O)Nc2ccc(NC(C)=O)cc2)cc1 (stereo not drawn),inactive
18,COc1ccc(OCCCC(=O)NCCc2ccccc2)cc1,inactive
19,CSCC(NS(=O)(=O)c1ccc(C)cc1)C(=O)O (stereo not drawn),inactive
20,COC(=O)[C@]1(C)CCC[C@@]2(C)C3CC[C@]4(OC(C)=O)C[C@@]3(CCC21)CC4=NO (stereo partly drawn),16.4 µM (active)
21,CCC(=O)Nc1ccc(Nc2nc(Cl)nc(Nc3ccc(NC(=O)CC)cc3)n2)cc1,inactive
22,Cc1cccc(CCNS(=O)(=O)c2ccc3c(c2)NC(=O)CO3)c1,inactive
23,COc1ccc(C2/C(=C(/O)c3ccccc3)C(=O)C(=O)N2C)c(OC)c1 (stereo not drawn),inactive
24,Nc1nc(NCc2ccccc2)n(-c2ccccc2)n1,inactive
25,CCOc1ccc(C(CC(=O)O)NC(=O)Cc2ccccc2)cc1OC (stereo not drawn),inactive

row,SMILES,Potency
1,CCOC(=O)Cc1cccc(-c2cc(CCCCCCc3ccc(O[C@H]4O[C@H](COC(C)=O)[C@@H](OC(C)=O)[C@H](OC(C)=O)[C@@H]4OC(C)=O)c(-c4cccc(CC(=O)OCC)c4)c3)ccc2O[C@H]2O[C@H](COC(C)=O)[C@@H](OC(C)=O)[C@H](OC(C)=O)[C@@H]2OC(C)=O)c1,inactive
2,CCC(C)c1ccccc1N1CC(C(=O)N2CCN(S(=O)(=O)c3ccc(F)cc3)CC2)CC1=O (stereo not drawn),inactive
3,COc1ccc(CCNC(=S)NC(=O)/C=C/c2ccc(C)cc2)cc1OC,inactive
4,Cc1cccc(C)c1NC(=O)CNC(=O)c1ccc2c(c1)OCCO2,inactive
5,CC(OC(=O)CN1C(=O)COc2ccccc21)C(=O)NCc1ccc(F)cc1 (stereo not drawn),inactive
6,O=C1/C(=C\c2ccc([N+](=O)[O-])cc2)CS(=O)(=O)C/C1=C/c1ccc([N+](=O)[O-])cc1,0.0259 µM (active)
7,CC(CN1CCC(n2nccc2NC(=O)C2CCCC2)CC1)c1ccccc1 (stereo not drawn),inactive
8,COc1ccccc1OCc1nc2ccccc2s1,inactive
9,CC(C)(C)c1ccc(/C=C2\SC(=O)N=C2N)cc1,inactive
10,COc1ccccc1CC(=O)Nc1ccc(S(=O)(=O)N2CCCC2)cc1,inactive
11,CC(=O)c1cnc(SCC(=O)O)nc1C,inactive
12,COC(=O)[C@@H]1CCCN1C(=O)c1cc(COc2cccc3cccnc23)on1,inactive
13,O=C(Cc1cccs1)NCc1cccc(C(F)(F)F)c1,inactive
14,CC1(C)[C@@H]2CC[C@@]1(C)[C@H](OC(=O)CSC#N)C2,inactive
15,CC(C)(C)NC(=O)C(c1ccc(Cl)cc1)N(CCO)C(=O)c1snc(C(N)=O)c1N (stereo not drawn),13 µM (active)
16,N#Cc1nc(/C=C/c2ccc(F)cc2)oc1NCc1ccc(F)cc1,inactive
17,O=c1/c(=C/c2ccc(CNS(=O)(=O)c3ccccc3)o2)sc2n1CCN=2,inactive
18,Cc1ccsc1C(=O)OCC(=O)NCCc1ccccc1,inactive
19,CCC(=O)Nc1ccc2nc(SCC(=O)N3CCc4ccccc43)sc2c1,16.4 µM (active)
20,CCN(CC)N=Nc1cccc(NC(C)=O)c1,11.6 µM (active)
21,Cc1csc(NC(=O)C2=COCCO2)n1,inactive
22,CCOC(=O)[C@H]1[C@H]2COc3cc(OC)ccc3[C@@H]2N2C(=O)N(c3ccc(Br)cc3)C(=O)[C@@]12C,25.9 µM (active)
23,Cc1noc2ncnc(NCc3ccccc3Cl)c12,18.4 µM (active)
24,CCOC(=O)c1ccccc1OC(=O)Oc1ccccc1C(=O)OCC,inactive
25,CCOC(=O)c1ccccc1NC(=O)COC(=O)CCC(=O)N1CCOCC1,inactive

row,SMILES,Potency
1,N#CC1=C(N)Oc2c(ccc3cccnc23)C1c1ccncc1 (stereo not drawn),inactive
2,CN(C)CCNC(=O)c1ccc(Cl)c2cc3ccccc3nc12,0.164 µM (active)
3,CCCCCC(=O)Nc1ccc(-c2cn3cccnc3n2)cc1,inactive
4,O=C(CCc1nc(CN2CCN(S(=O)(=O)c3ccc(Br)cc3)CC2)no1)N1CCCCC1,inactive
5,CCCN(CCC)S(=O)(=O)c1cc2c(cc1Br)CCN2C(=O)CC,8.2 µM (active)
6,COc1ccc(NC(=O)N2CC3(CCN(C(=O)c4cccn4C)CC3)C2)cc1,inactive
7,CC1CCN(C(=O)c2ccc3c(c2)NC(=O)CN3)CC1,inactive
8,CN(c1ccccc1)S(=O)(=O)c1ccc(C(=O)N2CCN(c3ccccc3Cl)CC2)cc1,23.1 µM (active)
9,Cc1cc(C)cc(NC(=O)CCS(=O)(=O)c2cc3c4c(c2)CCN4C(=O)CC3)c1,inactive
10,CCOC(=O)c1cn[nH]c1NC(=S)Nc1ccccc1,inactive
11,CN(CC(=O)NCc1ccc(Cl)cc1)S(=O)(=O)c1cccs1,inactive
12,COc1ccc2c(c1)OC(O)(C(F)(F)C(F)F)CC2=O (stereo not drawn),11.6 µM (active)
13,COc1ccc(OC)c(-c2csc(NC(=O)COC(=O)C3CC3)n2)c1,inactive
14,O=C(CC1C(=O)NCCN1Cc1ccc(-c2ccccc2)cc1)NCc1ccncc1 (stereo not drawn),inactive
15,CC(C)=C1SC(N2CCN(c3cccc(C)c3)CC2)=NC1=O,20.6 µM (active)
16,CC(=O)c1cccc(-c2cnc3c(NC=O)cc(-c4ccc(N(C)C)cc4)cn23)c1,7.31 µM (active)
17,CCOC(=O)c1cnc(-n2nc(C)cc2C)nc1Nc1cccc(C(C)=O)c1,16.4 µM (active)
18,COC(=O)c1c(-c2ccsc2)oc2ccc(-c3cc(OC)c(OC)c(OC)c3)cc12,18.4 µM (active)
19,Cc1ccc(NC(=O)CC2S/C(=N/N=C3\CCCc4ccccc43)NC2=O)cc1 (stereo not drawn),inactive
20,COC(=O)CN1C(C)=Nc2ccc(Br)cc2C1c1ccccc1 (stereo not drawn),inactive
21,O=C(NCc1ccc(F)cc1)c1cc(C2CCCCN2C(=O)C2CCCCC2)on1 (stereo not drawn),18.4 µM (active)
22,COc1cccc(CNC(=O)C2CCN(S(=O)(=O)c3ccc4c(ccn4C)c3)CC2)c1,inactive
23,Cc1ccc(S(=O)(=O)N(CC(O)CN2CCCCC2)c2cccc([N+](=O)[O-])c2)cc1 (stereo not drawn),inactive
24,COc1cc(CN2CCNC(=O)C2CC(=O)NCCc2ncccc2C)cc(OC)c1 (stereo not drawn),inactive
25,Cc1ccc(-c2cc(C(=O)Nc3nn[nH]n3)c3ccccc3n2)c(C)c1,inactive

row,SMILES,Potency
1,COCCNC(=O)c1ccc(Cn2c(SCC(=O)NCC3CCCO3)nc3ccc(Br)cc3c2=O)cc1 (stereo not drawn),inactive
2,CCc1cccc(C)c1NC(=O)COC(=O)CC1CCCC1,inactive
3,Cc1ccc2[nH]c(=O)c(CN(C)S(=O)(=O)c3cccc4nonc34)cc2c1,inactive
4,CC(=O)CC[C@@H](C)O[C@@H]1OC(C)[C@H](O)CC1O (stereo partly drawn),inactive
5,Nc1nc(-c2ccccc2)cc(-c2ccccc2)n1,16.4 µM (active)
6,CC1CCc2c(c3ccccc3[nH]c2=O)O1 (stereo not drawn),inactive
7,CCCOc1ccccc1C1CC(=O)Nc2cc3c(cc21)OCO3 (stereo not drawn),2.31 µM (active)
8,CC[C@]1(O)C[C@@H]2CN(CCc3c([nH]c4ccccc34)[C@@](C(=O)OC)(c3cc4c(cc3OC)N(C)[C@H]3[C@@](O)(C(=O)OC)[C@H](OC(C)=O)[C@]5(CC)C=CCN6CC[C@]43[C@@H]65)C2)C1,65.1 nM (active) and 47.3 nM (active) and 146 nM (active)
9,CN1CCN(c2ccc(NC(=O)c3ccc4c(c3)OCCO4)cc2Cl)CC1,inactive
10,N#Cc1ccc(-c2ccc3nccn3c2)cc1,inactive
11,O=C(NCCCn1ccnc1)Nc1ccc(Cl)cc1Cl,inactive
12,Cc1csc(=Nc2ccccc2)n1CCO,inactive
13,Cc1c(NC(=O)c2c([N+](=O)[O-])cnn2C)c(=O)n(-c2ccccc2)n1C,inactive
14,O=C(Nc1cccc(NC(=O)c2ccc(Br)cc2)c1)c1ccccc1,inactive
15,COC(=O)C[C@H]1C[C@@H]2c3cc(NC(=O)Nc4ccccc4)ccc3O[C@@H]2[C@@H](CO)O1,inactive
16,CC1(C)S[C@@H]2[C@H](N=CN3CCCCCC3)C(=O)N2[C@H]1C(=O)O,inactive
17,COc1ccccc1CCNC(=O)c1cnccn1,inactive
18,O=S(=O)(c1cnccc1N1CCN(/N=C/c2ccc(Br)cc2)CC1)N1CCCCC1,18.4 µM (active)
19,Cc1cc(OCC(=O)N2CCN(c3ncccn3)CC2)ccc1Cl,inactive
20,CCn1c(C)nc2cc(C(=O)NNS(=O)(=O)c3ccc(C)cc3C)ccc21,inactive
21,COc1ccccc1C(=O)COC(=O)CSCC(=O)Nc1cc(C)on1,inactive
22,Cc1cc(NCc2ccco2)n2c(nc3ccccc32)c1C#N,inactive
23,Cc1cccc(NC(=O)CSc2nc3c(c(=O)[nH]2)CCC3)c1C,inactive
